Bioassay records (PubChem BioAssay)
A selection: hits, their analogues and other compounds. The true share with any hit is near 10%.
NPR1 antag: Natriuretic polypeptide receptor (hNpr1) antagonism - Primary qHTS | hit rate 1.6% among 76,000 | Atrial natriuretic peptide receptor 1 (Homo sapiens), P16066 | HEK293 hNpr1 GloSensor cGMP, ANP-stimulated luminescence | Potency, µM (series often up to 46.3 µM), without a hit: top-dose activity change, negative = inhibition, most hits filed as inhibitors | AID 1347048, 2019; calls by dose curve; also: nearly all actives have a fitted effect of over 60% in size
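HEK293 cells stably expressing human Npr1 and cGMP GloSensor pGS-40F, loaded 2 h with 2% GloSensor reagent, given compound 30 min at room temperature. Luminescence read before and 20 min after 0.1 nM hNppA.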
3T3 cytotox: Cytotoxic Profiling in NIH 3T3 Cell Line of Diverse Libraries Using Quantitative High-Throughput Screening. NIH 3T3 viability, CellTiter-Glo ATP luminescence, 48-72 h. Potency, µM (series often up to 96.7 µM), for inactives: top-dose activity change, negative = cytotoxicity, actives largely listed as inhibitors. hit rate 4.3% among 94,000. AID 1345082, 2018; also: nearly all actives have a fitted effect of over 55% in size
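Viability of NIH 3T3 cells after 48 or 72 hr compound treatment at 37 °C was assessed by CellTiter-Glo, with luminescence imaged following a 10 min room-temperature step.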
Luciferase inh: Firefly luciferase inhibition profiling of diverse chemical library using quantitative high-throughput screening. hit rate 2.5% among 76,000. purified P. pyralis luciferase, luminescence, biochemical. Potency, µM (doses to about 115 µM), actives largely listed as inhibitors. AID 1347043, 2019; also: nearly all actives have a fitted effect of over 65% in size
Target sequence (P08659 whole entry, looked up): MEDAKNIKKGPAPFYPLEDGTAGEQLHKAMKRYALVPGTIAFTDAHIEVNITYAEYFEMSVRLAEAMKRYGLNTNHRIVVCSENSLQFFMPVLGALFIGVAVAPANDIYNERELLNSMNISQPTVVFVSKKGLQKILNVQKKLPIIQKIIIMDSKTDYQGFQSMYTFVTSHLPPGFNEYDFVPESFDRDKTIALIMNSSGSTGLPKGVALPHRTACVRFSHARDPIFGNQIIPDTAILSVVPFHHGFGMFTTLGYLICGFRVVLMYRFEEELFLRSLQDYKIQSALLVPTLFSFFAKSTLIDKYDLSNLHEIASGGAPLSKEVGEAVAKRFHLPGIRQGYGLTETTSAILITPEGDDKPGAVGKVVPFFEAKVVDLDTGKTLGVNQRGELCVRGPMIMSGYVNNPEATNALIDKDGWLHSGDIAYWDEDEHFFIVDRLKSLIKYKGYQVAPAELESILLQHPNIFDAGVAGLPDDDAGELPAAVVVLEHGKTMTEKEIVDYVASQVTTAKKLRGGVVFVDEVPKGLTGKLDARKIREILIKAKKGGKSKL
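Biochemical qHTS: compound (6-point titration) added to 10uM D-luciferin plus 10uM ATP in Tris acetate pH 7.5 buffer with Mg, Tween-20 and BSA, then purified enzyme at 10nM; light output imaged.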
GPT2 inhibitor: Primary qHTS assay for inhibitors of Glutamate pyruvate transaminase 2 (GPT2); Alanine aminotransferase 2 (Homo sapiens), Q8TD30; Recombinant GPT2, coupled pyruvate oxidase/HRP Amplex Red fluorescence; Potency, µM (top dose mostly 57.7 µM), for inactives: top-dose activity change, negative = inhibition, actives largely listed as inhibitors; hit rate 0.25% among 100,000; also: nearly all actives have a fitted effect of over 60% in size
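Inhibition is scored from Amplex Red fluorescence generated when pyruvate oxidase and HRP act on pyruvate released by GPT2. Reactions contain 10ng/uL enzyme, 250uM a-KG and 2mM L-alanine and run 30 min at room temperature.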
HEK cytotox: Cytotoxic Profiling in HEK 293 Cell Line of Diverse Libraries Using Quantitative High-Throughput Screening | HEK 293 viability, ATP luminescence (CellTiter-Glo), 48-72 h | Potency, µM (highest dose often 115 µM), without a hit: at the highest dose activity change, negative = cytotoxicity, most hits filed as inhibitors | hit rate 6.6% among 94,000 | AID 1345083, 2018; also: nearly all actives have a fitted effect of over 60% in size
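Cytotoxicity was scored by loss of ATP-coupled luminescence (CellTiter-Glo) in HEK 293 cells. Compound treatment ran 48 or 72 hr at 37 degree Celsius, 5% CO2, 95% humidity.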
* marks the source's active call; other numbers are inactive results; i = inactive; ? = inconclusive; . = no result shown; [ ] = remark or other dose. Unless noted, calls follow the shape of the dose curve; as a rule, active = well fitted curve in the direction sought with a large enough effect; inconclusive = small, poorly fitted or top-dose-only effect, or another doubt; inactive = no such curve, though single readings can be large; an effect the other way counts as inactive or inconclusive. % is scaled to controls: 0 for no effect and ±100 for the full control effect; potency is read from the fitted curve at half-maximal effect.

SMILES	NPR1 antag	3T3 cytotox	Luciferase inh	GPT2 inhibitor	HEK cytotox
Cc1ccc([S+](=O)([O-])N2CCN(C(=O)c3nc4cccnc4n(CC(C)C)c3=O)CC2)cc1	.	?	.	i	?
COc1ccc(C(=O)N2C[C@@H]3C[C@H](C2)c2ccc(NC(=O)Nc4cccc(C#N)c4)c(=O)n2C3)cc1	-2%	?	25µM*	i	?
Cc1cccc(N2CCN(C(=O)c3ccc4c(c3)N(C)C3CCCCN3C4=O)CC2)c1 (stereo not given)	0%	?	i	i	32µM*
Cc1cccc(CNC(=O)Cc2ccc(N(Cc3ccccc3)C(=O)c3ccco3)cc2)c1	-3%	45µM*	i	i	?
CN1C(=O)C2(CCN(Cc3ccccc3)C2)c2ccccc21 (stereo not given)	0%[70.6 µM]	?	i	-2%[88.5 µM]	100µM*
COc1cc(C(=O)NC2CCCc3c2[nH]c2ccccc32)cc(OC)c1OC (stereo not given)	3%	?	i	i	?
COCCn1c(=O)c2c(n1Cc1ccccc1)CN(C(=O)c1ccc(Oc3ccccc3)cc1)CC2	-3%	?	i	-2%	?
Cc1ccc(Cn2cc(-c3ccncc3)cc2C(=O)NCc2ccc(N(C)C)cc2)cc1	0%	?	i	-9%	45µM*
CN1C[C@@H](NC(=O)Nc2cccc(C#N)c2)C[C@H]1c1nc(-c2ccccn2)no1	-3%[70.6 µM]	-9%[174 µM]	i	-4%[88.5 µM]	?
Cc1nc2n(c1C(=O)Nc1cccc(Cl)c1C)CCC(Nc1ccc(F)cc1)C2 (stereo not given)	-1%[70.6 µM]	?	i	1%[88.5 µM]	89µM*
CCOc1ccccc1CN1CCC2(CCN(C(=O)C(C)(C)C)CC2)Oc2ccccc21	5%	32µM*	i	i	40µM*
CCc1cccc(NC(=O)Cn2c(Nc3cc(C)cc(C)c3)nc(C)cc2=O)c1	-2%	-14%	i	1%	40µM*
Fc1cccc(-c2cnc([C@@H]3COCCN3Cc3ccccc3)[nH]2)c1	-21%[70.6 µM]	?	i	-28%[88.5 µM]	?
COc1cccc(-c2cccc(CN3CCCC3C(=O)N3CCCC(C)C3)c2)c1 (stereo not given)	.	?	.	.	50µM*
CCCn1cc(-c2ccnc(NC3CCN(Cc4cccnc4)CC3)n2)c(C)n1	?	?	i	4%	28µM*
CC(C)N1CCN(C(=O)c2csc(N3CCN(c4cccc(Cl)c4)CC3)n2)CC1	-25%	?	i	-6%	?
c1ccc(-c2ccccc2CN[C@@H]2C[C@@H]3CO[C@H](c4ccccc4)C[C@@H]3C2)cc1	.	18µM*	.	.	?
CCCCn1c(=O)c(C(=O)NCC(=O)OC)nc2cccnc21	.	-31%[138 µM]	.	-6%[88.5 µM]	-8%[172 µM]
CN1CCC2(C1)CN(CC1CCOCC1)c1ccc(C(=O)NCCCO)cc12 (stereo not given)	-1%[70.6 µM]	89µM*	i	?	?
CC1Oc2ccc(NC(=O)Cc3ccc(F)cc3)cc2CN(Cc2ccc(Cl)cc2)C1=O (stereo not given)	-24%	28µM*	i	-5%	40µM*
O=C(C1CCN(c2ccnc3ccnn23)CC1)N1CCCCC1	.	?	.	-10%[88.5 µM]	?
O=C(Cc1ccc(N(Cc2ccccc2)C(=O)c2ccco2)cc1)NCCc1ccccc1	-6%	?	i	i	50µM*
COc1ccc(-c2nnc3ccc(Nc4cccc(OC)c4)nn23)nc1	-11%[70.6 µM]	?	i	i	?
COc1ccccc1C(=O)NC1CCN(Cc2cccc(-c3ccc(SC)cc3)c2)CC1	.	28µM*	.	.	32µM*
O=C(NCCc1cccs1)c1cc2n(n1)CC(c1ccc(Cl)cc1)OC2 (stereo not given)	?	?	i	i	?
SMILES	NPR1 antag	3T3 cytotox	Luciferase inh	GPT2 inhibitor	HEK cytotox
Cc1cccc(C(=O)Nc2ccc3ncnc(N4CCCCC4)c3c2)c1	-27%	?	i	-39%	?
Cc1cc(C)cc(-c2ccc(CN3CCCC(NC(=O)c4ccc(C(F)(F)F)cc4)C3)cc2)c1 (stereo not given)	.	-8%	.	4%	-5%
Cc1c(CC(=O)NCC(F)(F)F)c2c(n1Cc1ccccc1F)CCCC2=O	0%	-23%	i	-3%	-25%
C#CCNC(=O)c1cc(-c2ccc(C(F)(F)F)cc2)nc2c1cnn2C	.	?	.	.	25µM*
O=C(c1cccc(C(F)(F)F)c1)N1CCN(CCCn2nc3n(c2=O)CCCC3)CC1	.	-17%	.	.	-23%
O=C(Nc1cccnc1)c1nc2c(o1)CCN(Cc1ccc3[nH]ccc3c1)CC2	-15%[70.6 µM]	?	35µM*	1%[88.5 µM]	100µM*
COc1cc(NC(=O)c2cnc(-c3ccc(F)cc3)nc2-c2ccncc2)cc(OC)c1	-20%	?	i	4%	?
COc1ccnc(-c2nnc3ccc(Nc4cc(OC)c(OC)c(OC)c4)nn23)c1	2%[70.6 µM]	50µM*	i	-14%[88.5 µM]	?
CCCN(C)c1nccnc1OC1CCN(C(=O)Cc2ccccc2OC)C1 (stereo not given)	-11%	?	35µM*	i	?
CC1=C[C@@H](CNC(=O)c2ccc(C#N)cc2)[C@H](C(C)C)C[C@H]1Cc1nnc(-c2ccncc2)o1	?	?	i	-15%	?
Cn1ncc2c(C(=O)N3CCN(Cc4ccccc4)CC3)cc(-c3ccccc3C(F)(F)F)nc21	.	?	.	.	45µM*
COc1ccccc1C(=O)N1CCN(c2ccnc3ccnn23)CC1	.	?	.	i	?
CN1CCC2(C1)CN(CC1CC1)c1ccc(C(=O)NCC3CC3)cc12 (stereo not given)	-6%[70.6 µM]	?	i	i	?
O=C1CC(c2ccccc2)N(C(=O)Nc2ccccc2F)CCCCCN1 (stereo not given)	-8%	-9%	i	i	3%
OCCc1ccc(Nc2cnc3ccc(-c4cccc(CO)c4)nn23)cc1	-3%[70.6 µM]	?	?	-1%[88.5 µM]	?
COc1ccc(CCNC(=O)c2cc3n(n2)CC(c2ccc(Cl)cc2)OC3)cc1OC (stereo not given)	?	?	i	i	45µM*
O=C(NCCCc1ccccc1)c1ccc2nc(-c3cccnc3Cl)oc2c1	.	45µM*	.	0%[88.5 µM]	?
COCCN1Cc2ccc(NCc3ccccc3)nc2C(C)(C(=O)NC2COC2)C1 (stereo not given)	7%[70.6 µM]	?	i	-9%[88.5 µM]	?
COc1ccccc1Nc1ccnc(N2CCC(NC(=O)Cc3cccc(Cl)c3)CC2)n1	.	32µM*	.	i	?
Cc1cc(C(=O)N2CCCN(c3ccnc4ccnn34)CC2)ccc1Cl	.	?	.	i	45µM*
